Among all 2,300 compounds or so, about 1,400 (61%) were called active. Another 29% or so got no clear call; they are omitted. Calls follow the shape of the dose curve; as a rule, active = well fitted inhibition curve with a large enough effect; inconclusive = small, poorly fitted or top-dose-only effect, or effect the other way; inactive = no such curve, though single readings can be large or run the other way. The set was probably picked from earlier hits. Some of the results follow.
Test: Confirmation screen for delayed death inhibitors of the malarial parasite plastid, 96 hour incubation; also: nearly all actives have a fitted effect of over 60% in size
Details: P. falciparum luciferase growth in erythrocytes; series mostly up to 28.7 µM
Source text: The goal of this screen is to discover new antimalarial compounds that act by inhibiting the development of the apicoplast in the malarial parasite Plasmodium falciparum. The biochemical processes that make this organelle essential for erythrocytic stage parasites are not well understood. However, antibiotics, such as azithromycin and tetracycline, which target the apicoplast translational machinery, have a potent antimalarial effect. […] We have developed a cell-based assay that measures parasite growth based on the expression of an integrated copy of a firefly luciferase reporter. To detect small molecules that cause this "delayed death phenotype, erythrocytes infected with the luciferase-expressing parasites were incubated with compounds for either one or two generations, corresponding to 48 and 96 hours, respectively. Compounds that inhibit parasite growth in the second generation, but not the first, should be enriched in antimalarials that target the apicoplast. Growth inhibition is detected by a decrease in luciferase activity. MLPCN Grant: R21 NS059500 Assay Provider: David Fidock and Eric Ekland, Columbia University Keywords: NIH Roadmap, MLPCN, MLI, MLSMR, qHTS, NCGC, qHTS, malaria, luciferase, viability
Four microliters of culture medium (RPMI 1640 with 0.5% w/v Albumax (GIBCO), 24 mM sodium bicarbonate and 10 ug/mL gentamycin) were dispensed by a Multi-drop Combi into white solid 1536-well plates (Grenier) and 23 nL compound was added by a pin tool. Four microliters of infected erythrocytes (2% hematocrit, 0.1% parasitemia final concentration) in culture medium were dispensed and the plates incubated for 96 hours at 37 C in 5% CO2. Two microliters of luciferase detection reagent was added and luminescence was detected by a ViewLux (PerkinElmer) reader
Potency is read from the fitted curve at half-maximal effect.

| SMILES | Potency |
| --- | --- |
| Cc1ccc(C)c(/C=C/C(=O)c2ccccc(=O)c2O)c1 | 11.2 µM (active) |
| CC(CN1CCC(n2nccc2NC(=O)c2ccccc2Cl)CC1)c1ccccc1 (centres undefined) | 10 µM (active) |
| C#CCOCCOCCOCCNc1nc(N2CCN(C(=O)Cn3cc(CC(C)O)nn3)CC2)nc(N2CCN(C(=O)[C@H](C)n3cc(CCCN=C(N)N)nn3)CC2)n1 (some centres undefined) | 15.8 µM (active) |
| OC1(c2cccs2)CN(c2ccc(Br)cc2)C2=[N+]1CCCS2 (centres undefined) | 8.91 µM (active) |
| COc1ccc2nc3cc(Cl)ccc3c(Nc3cc(C(C)C)c(O)cc3C)c2c1 | 0.0251 µM (active) |
| Nc1ccc[n+](CC(=O)c2ccccc2)c1 | 12.6 µM (active) |
| O=C(C[C@@H]1C/C=C\CC[C@@H](Cc2ccc(F)cc2)C(=O)OC[C@@H]2CCCN2C1=O)NCCO | 10 µM (active) |
| O=C(C[n+]1ccccc1)Nc1ccc(Cl)c([N+](=O)[O-])c1 | 7.08 µM (active) |
| Fc1ccccc1C1c2[nH]c3ccccc3c2CCN1Cc1cccn1-c1ncccn1 (centres undefined) | 12.6 µM (active) |
| CC1CCN(C(=O)Cn2c(=O)oc3cc(S(=O)(=O)N4CCCCC4)ccc32)CC1 | 12.6 µM (active) |
| O=[N+]([O-])c1cncc([N+](=O)[O-])c1Nc1cccc(O)c1 | 12.6 µM (active) |
| Cc1cc(=O)n2nc(N3CCC(C(=O)NCc4ccc(F)cc4)CC3)sc2n1 | 8.91 µM (active) |
| COc1ccc(-c2cc(C)no2)cc1S(=O)(=O)Nc1cccc(CN2CCCC2)c1 | 12.6 µM (active) |
| Cc1cccc(N2CCN(C(=O)C3CCN(c4ncnc5c4nc4n5CCCCC4)CC3)CC2)c1C | 11.2 µM (active) |
| O=C(N/N=C(\CC(=O)c1cccs1)C(F)(F)F)c1ccncc1 | inactive |
| Cc1nn(-c2ccccc2)c(N2CCCC2)c1/C=N/NC(=S)Nc1ccccc1F | 12.6 µM (active) |
| Cc1ccc(Cl)cc1N1CCN(Cc2nc3c(c(=O)[nH]c(=O)n3C)n2CCc2ccccc2)CC1 | 3.98 µM (active) |
| COc1ccccc1NS(=O)(=O)c1ccc(NN=C2CCCC2)c([N+](=O)[O-])c1 | 11.2 µM (active) |
| Cc1nn(-c2ccccc2)c(C)c1/C=N/n1c(-c2ccccc2Br)n[nH]c1=S | 11.2 µM (active) |
| CC[C@@H](C)C(NC(=O)OC(C)(C)C)c1cn([C@@H](Cc2ccc(O)cc2)C(=O)N2CCN(C(=O)OC(C)(C)C)CC2)nn1 (some centres undefined) | 8.91 µM (active) |
| COc1ccc(CCNC(=O)C2CCN(S(=O)(=O)c3ccc(OC)c(OC)c3)CC2)cc1OC | 12.6 µM (active) |
| CCOc1ccc2nc(C)cc(Nc3cccc([N+](=O)[O-])c3)c2c1 | 2 µM (active) |
| Cc1ccc(CCNC(=O)C2CCN(S(=O)(=O)c3ccc4c(c3)NC(=O)CO4)CC2)cc1 | 10 µM (active) |

| SMILES | Potency |
| --- | --- |
| O=C(Nc1ccc(F)cc1)c1ccc(CN2CCc3ccccc3C2)cc1 | 12.6 µM (active) |
| Cc1c(/C=N/Nc2nc3ccccc3[nH]2)c2ccccc2n1C | 0.891 µM (active) |
| CC(Oc1ccccc1F)C(=O)Nc1ccc2ccccc2c1 (centres undefined) | inactive |
| COc1ccc(CN2CCC(Oc3ccc(C(=O)NCc4ccccn4)cc3)CC2)c(F)c1 | 12.6 µM (active) |
| CCCSc1ccc(-c2nn(-c3ccccc3)cc2/C=C(/C#N)C(=O)NCCCOC)cc1 | 4.47 µM (active) |
| COc1cc(/C=C(/C(=O)c2cccs2)c2nc3ccccc3[nH]2)ccc1O | 3.98 µM (active) |
| O=C(CCN1C(=O)/C(=C/c2ccccc2)SC1=S)NCCc1ccc(O)cc1 | inactive |
| COCCNCC(=O)NC12CC3CC(CC(C3)C1)C2 | inactive |
| C=CCNC(=O)c1onc(CSc2cccc(Cl)c2)c1C(=O)O | inactive |
| Cc1cc(C)c2[nH]c(C(=O)N3CCC(n4nccc4NC(=O)C4CC4)CC3)c(C)c2c1 | 7.94 µM (active) |
| O=C(/C=C/c1cccnc1)/C=C/c1cccnc1 | 3.55 µM (active) |
| CC(C)N(C(=O)CSc1nnc(-c2ccc3c(c2)OCO3)n1C)C(C)C | 10 µM (active) |
| Cn1c(=O)c(=O)n(C)c2cc(N3CCCCC3)c(NS(=O)(=O)c3ccc(Br)cc3)cc21 | 12.6 µM (active) |
| Cc1ccc(NC(=O)COc2ccccc2C#N)cc1S(=O)(=O)N1CCCCCC1 | 12.6 µM (active) |
| Cc1nn(C(C)C(=O)Nc2ccccc2Cl)c(=O)c2nn(-c3ccccc3)c(C)c12 (centres undefined) | 10 µM (active) |
| CCNC(=O)NC(=O)C(C)OC(=O)c1oc2ccccc2c1CSC1CCCCC1 (centres undefined) | inactive |
| O=C(Cc1cn2ccsc2n1)Nc1nc2c(s1)CCCC2 | inactive |
| O=C(CNC(=O)C1CCCCC1)OC(C(=O)c1ccccc1)c1ccccc1 (centres undefined) | 15.8 µM (active) |
| Cc1ccc(C)c(C(=O)CN2C3=NCCCN3c3ccccc32)c1 | 5.62 µM (active) |
| COCCNC(=O)c1cccc(OC2CCN(Cc3ccc(C(C)C)cc3)CC2)c1 | 11.2 µM (active) |
| C=CCNC(=O)c1onc(CSc2ccc(F)c(F)c2)c1C(=O)O | inactive |
| CCc1nnc(NC(=O)CSc2nc3cccnc3n2C2CCCCC2)s1 | inactive |
| O=Nc1c(-c2c(O)[nH]c3cc(Br)ccc23)[nH]c2ccccc12 | 3.16 µM (active) |

| SMILES | Potency |
| --- | --- |
| CC1=Nc2cc(C(=O)N3CCCC3)ccc2Sc2c(C)ccc(C)c21 | 3.16 µM (active) |
| O=C(c1[nH]ncc1-c1cccc(Br)c1)C1CO1 (centres undefined) | 12.6 µM (active) |
| CC(=O)N1CN(C2CCCC2)Cc2c1sc1c2CCCC1 | 6.31 µM (active) |
| COc1cc(-c2nnc(NC(=O)CCS(=O)(=O)c3ccccc3)o2)cc(OC)c1OC | 12.6 µM (active) |
| Nc1cccc2c1C(=O)N(C(=O)/C=C/c1ccc(F)cc1)C2=O | inactive |
| Oc1ccc(-c2n[nH]c(=S)n2-c2ccc3c(c2)OCCO3)c(O)c1 | 0.355 µM (active) |
| OC1C2(Cc3ccccc3)CN3CCN(C2)CC1(Cc1ccccc1)C3 (centres undefined) | 2 µM (active) |
| CC(=O)Nc1ccc(NC(=O)c2ccc(C3SCC(=O)N3CCc3ccccc3)cc2)cc1 (centres undefined) | 12.6 µM (active) |
| CCOC(=O)C1CCN(C(=O)C(=O)Nc2ccc3nc4n(c(=O)c3c2)CCCCC4)CC1 | 7.08 µM (active) |
| CN(C)c1ccc(CNc2ncnc3sccc23)cc1 | inactive |
| COC(=O)Cc1ccc(NC(=O)C(c2ccccc2)c2ccccc2)cc1 | 10 µM (active) |
| CC1CCCN(c2ccc(F)cc2N)C1 (centres undefined) | 8.91 µM (active) |
| Cc1cccc(C)c1NC(=O)CCCn1nc(C)c2c(C)n(-c3ccccc3)nc2c1=O | 10 µM (active) |
| COc1cccc(NC(=O)CN2C(=O)NC3(CCCc4ccccc43)C2=O)c1 (centres undefined) | 3.98 µM (active) |
| COc1cccc(CN(C)CC2CCCN(CCc3ccc(Cl)cc3)C2)c1OC (centres undefined) | 2.82 µM (active) |
| CCC(C(=O)NCCc1ccccc1OC)n1nc(C)c2c(C)n(-c3ccccc3)nc2c1=O (centres undefined) | 10 µM (active) |
| OCC1(CCOc2ccccc2)CCN(Cc2nc3ccc(F)cc3[nH]2)CC1 | 12.6 µM (active) |
| CCOc1ccc(N(C(=O)c2snc(C(N)=O)c2N)C(C(=O)NCC2CCCO2)c2c[nH]c3ccccc23)cc1 (centres undefined) | 2.82 µM (active) |
| COc1ccc(CCNC(=O)c2cc3c(=O)n4cccc(C)c4nc3n(Cc3ccco3)c2=N)cc1OC | 11.2 µM (active) |
| COc1ccccc1C(=O)Nc1ccc2nc3n(c(=O)c2c1)CCCC3 | 3.55 µM (active) |
| COc1ccc(/C=C/C(=O)c2ccc([N+](=O)[O-])o2)cc1OC | 11.2 µM (active) |
| O=C(c1ccc(S(=O)(=O)Cc2cc(F)ccc2F)c([N+](=O)[O-])c1)N1CCCC1 | 7.94 µM (active) |
| O=C(Nc1nnc(Cc2ccc(F)cc2)s1)Nc1ccccc1F | 12.6 µM (active) |

| SMILES | Potency |
| --- | --- |
| CCN(CC)S(=O)(=O)c1ccc(C2=NOC3(C2)N(C)c2ccccc2C3(C)C)cc1 (centres undefined) | 12.6 µM (active) |
| COc1ccc(CN2CCN(C(=O)CCC(=O)Nc3nnc(C4CCCCC4)s3)CC2)cc1F | 10 µM (active) |
| CCOC(=O)Cn1c(S(=O)(=O)Cc2cccc(F)c2)nc(-c2ccccc2)c1-c1ccccc1 | 7.08 µM (active) |
| Cc1ccc(Nc2nc(NCc3ccco3)c3ccccc3n2)cc1 | 2 µM (active) |
| CCOc1ccc(/C=N/OCC(=O)Nc2ccc(OCc3ccccc3)cc2)cc1OC | 3.55 µM (active) |
| S=c1[nH]nc(-c2cc(-c3ccccc3)n[nH]2)n1/N=C/C(Br)=C/c1ccccc1 | 3.98 µM (active) |
| CCOc1ccc(CCn2c(-c3ccco3)nc3ccccc3c2=O)cc1OCC | 10 µM (active) |
| O=C(CSc1nc2c(sc3ccccc32)c(=O)n1-c1ccccc1)NCc1ccco1 | 12.6 µM (active) |
| NCCCNc1nc(N)c([N+](=O)[O-])c(NC2CCCCC2)n1 | 2.82 µM (active) |
| NC(=O)CSc1nc2c(sc3ccccc32)c(=O)n1CCCN1CCOCC1 | 3.16 µM (active) |
| COc1ccc(OC)c(C(=O)NC2CC(C)(C)Cc3c2cnn3-c2ccccc2)c1 (centres undefined) | 11.2 µM (active) |
| Nc1c(N(Cc2ccco2)C(=O)c2ccc(Br)cc2)c(=O)[nH]c(=O)n1Cc1ccccc1 | inactive |
| COc1ccc(NC(=S)N(CCCN2CCCCCC2)Cc2cccs2)cc1 | 11.2 µM (active) |
| Cc1ccc(S(=O)(=O)Nc2ccc(C(=O)Nc3ccncc3)cc2)cc1 | 12.6 µM (active) |
| CCCC1O[C@@H]2CC3C4CCC5=CC(=O)C=C[C@]5(C)C4C(OC(C)=O)C[C@]3(C)[C@]2(C(=O)COC(C)=O)O1 (some centres undefined) | 1.41 µM (active) |
| COc1ccc(CCNS(=O)(=O)c2ccc(Br)s2)cc1 | inactive |
| COc1ccc(NC(=O)c2cccc(NC(=O)c3ccccc3)c2)c(OC)c1 | 8.91 µM (active) |
| Cc1ccc(C(=O)NC2CCCC2)cc1S(=O)(=O)N1CCCCC1 | 8.91 µM (active) |
| COc1ccc(NC(=O)CN2CCN(S(=O)(=O)c3ccc(Br)cc3)CC2)c(OC)c1 | 7.94 µM (active) |
| N#C/C(=C\c1ccc(-c2ccc(C(=O)O)cc2)o1)C(=O)Nc1ccc(F)cc1 | 10 µM (active) |
